Source: PubChem BioAssay
This is a sample that favours compounds with a hit; in the whole collection about 2.7% have one here.
MsrA act: bovine MsrA enzyme activators, primary screen, biochemical, absorbance, HTS; Methionine sulfoxide reductase A (Bos taurus); purified bovine MsrA, absorbance read-out; 0.3% of 360,000 active; AID 602163, 2012; activation, % at 10.6 µM; in the data active means activation above about 7.5%
rCAG binder: binders of r(CAG) RNA repeats, primary screen, biochemical, fluorescence | 1.3% of 370,000 active | r(CAG) RNA repeat, TO-PRO-1 dye displacement fluorescence | AID 651821, 2012 | inhibition, % at 3 µM;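 active means inhibition above the plate cutoff, the mean of all test compounds on that plate plus 3 SD, cut at about 35% in these data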;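 further: higher means more dye released from RNA so lower well fluorescence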
MsrA inh: bovine MsrA enzyme inhibitors, primary screen, biochemical, absorbance, HTS; purified bovine MsrA, absorbance read-out; AID 651718, 2012; 0.75% of 360,000 active; Methionine sulfoxide reductase A (Bos taurus); inhibition, % at 15.5 µM; in the data active means inhibition above about 4.5%
NadD inh: inhibitors of S. aureus NadD, primary screen, biochemical, colorimetric, uHTS | inhibition, % at 20 µM | purified NadD enzyme, colorimetric absorbance read-out | AID 602399, 2012 | 0.78% of 360,000 active; in the data active means inhibition above about 26%
MsrA act confirm: bovine MsrA activators, retest, confirmation, biochemical, absorbance, HTS; shares compounds with MsrA act; purified bovine MsrA, absorbance read-out; activation, % at 10.6 µM; 12% of 1,000 active; AID 602270, 2012; in the data active means activation above about 4%;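 further: enzyme coupled to thioredoxin and thioredoxin reductase with NADPH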
A number is an active result; . = inactive; / = no result shown.

SMILES	MsrA act	rCAG binder	MsrA inh	NadD inh	MsrA act confirm
Oc1ccccc1/C=N/n1c(-c2ccccc2)n[nH]c1=S	.	.	.	.	/
CN(/N=C\c1ccc(O)c(O)c1)c1nc(-c2ccccc2)cc(-c2ccccc2)n1	.	.	.	33.3	/
CCCCN(CC)C(=O)c1cc2c(=O)n3cccc(C)c3nc2s1	10	.	.	.	.
CCn1c(N)c(C(=O)COC(=O)CCc2nc3ccccc3c(=O)[nH]2)c(=O)[nH]c1=O	.	.	.	.	/
O=C(CNC(=O)N1CC(=O)Nc2ccccc21)NCc1ccc(Cl)cc1	.	.	.	.	/
CCCCCc1ccc(NC(=O)OCCCN2CCC3(CCC(c4ccccc4)CC3)C2=O)cc1 (centres undefined)	/	.	/	/	/
CC(C)CNc1nc(=S)nc(N(C)C)[nH]1	8.3	.	.	.	4.2
COc1ccc(NC(=O)Nc2ccc3c(c2)C(=O)N([C@H](C)CO)C[C@H](C)[C@@H](CN(C)C(=O)Nc2ccc(OC)cc2)O3)cc1	.	.	.	.	/
COc1ccc(NS(=O)(=O)c2cc(C)ccc2NC(=O)c2cc(C)oc2C)cc1	9.3	.	.	.	.
COc1ccccc1/C=N/NC(=O)c1cc2c(ccc3ccccc32)o1	.	.	.	.	/
COc1ccccc1OC(=O)c1ccc2nsnc2c1	16	.	.	.	.
CC(OC(=O)C1CCCC1)C(=O)Nc1ncc(Cl)cc1Cl (centres undefined)	.	.	.	.	/
COc1ccc2c(c1)c(=O)oc1cc(OCC(=O)N3CCc4ccccc4C3)ccc12	.	.	.	33.1	/
O=C(NCC1CCCO1)c1cc2n(n1)C(C(F)(F)F)CC(c1ccc(Br)cc1)N2 (centres undefined)	11	.	.	.	.
Cc1ccc(-c2[nH]ncc2/C=N/n2c(COc3ccccc3)nc3ccccc3c2=O)cc1	.	.	.	.	/
COc1ccc(C2NC(=S)NC3=C2CCCC3=C2SCCS2)cc1 (centres undefined)	.	.	.	61.2	/
CCCC(NC(=O)CCc1c(C)c2cc3c4c(oc3c(C)c2oc1=O)CCCC4)C(=O)O (centres undefined)	.	36	.	.	/
NC(=O)c1ccc(=O)n(Cc2ccc(F)c(F)c2)c1	8.0	.	.	.	.
Cc1ccc(N(C)S(=O)(=O)c2cccc(C(=O)OCC(=O)N3CCCC(C)C3)c2)cc1 (centres undefined)	.	.	.	.	/
COC(=O)Cc1cc(=O)n(-c2nc3ccccc3[nH]2)[nH]1	.	42	.	.	/
CC(=O)Nc1ccc(NC(=O)COC(=O)c2c(-c3ccccc3)noc2C)cc1	.	.	.	.	/
CCCn1c(C(C)NC(=O)c2ccccc2)nc2ccccc21 (centres undefined)	.	.	.	.	/
O=C(Sc1n[nH]c(=O)[nH]c1=O)c1ccccc1	10	.	.	.	/
Cc1ccccc1Cn1cc(CN2[C@@H](CC(C)C)COc3cccc(F)c3S2(=O)=O)nn1	/	.	/	/	/
COc1ccc(-c2nnc(SCC(=O)NC(=O)NCc3ccccc3)o2)cc1	9.7	.	.	.	.
SMILES	MsrA act	rCAG binder	MsrA inh	NadD inh	MsrA act confirm
Cc1oc(CC(C)C)cc1C(=O)Nc1cccc2ccccc12	7.8	.	.	.	.
CC(C)c1ccc(S(=O)(=O)/N=C2/C=C(Sc3ncn[nH]3)C(=O)c3ccccc32)cc1	.	/	/	83	/
CC(=O)N1N=C(c2ccc(C)cc2)CC1c1ccc2c(c1)OCO2 (centres undefined)	8.0	.	.	.	.
O=C(N/N=C/c1cc(Br)cc(Br)c1O)c1cccc(S(=O)(=O)N2CCOCC2)c1	.	.	.	35	/
N#CC1=C(N)OC2=C(C(=O)CC(c3ccccc3)C2)C1c1ccoc1 (centres undefined)	.	.	.	.	/
CC(=O)Nc1ccc(S(=O)(=O)N2c3ccccc3NC(=O)CC2C)c(Cl)c1 (centres undefined)	12	.	.	.	.
Cc1ccc(-n2cccc2/C=C2\C(=N)N3N=C(c4ccco4)SC3=NC2=O)cc1	.	.	.	47	/
O=c1cc(CN2CCN(c3ccccc3)CC2)c2cc(O)c(-c3ccccc3)cc2o1	.	.	.	.	/
Cc1[nH]c2c(C)cccc2c1CCNC(=O)c1ccc2c(c1[N+](=O)[O-])C(=O)c1ccccc1C2=O	.	.	.	35.3	/
O=C(NC(=S)Nc1cccc2ncccc12)c1ccco1	.	.	.	.	/
O=[N+]([O-])c1ccc(Oc2ccc(Oc3ccc(C(F)(F)F)cn3)cc2)nc1	.	.	.	.	/
CCNc1nc(-c2cc(C)n(Cc3ccco3)c2C)cs1	.	.	.	.	/
CC(C)c1ccccc1OCC(=O)N(C)CC(=O)Nc1ccc(F)cc1	.	.	.	.	/
COc1ccc(NC(=O)/C=C/c2cccc(F)c2)cn1	.	.	.	.	/
Cc1ccc(N2C(=O)c3ccccc3C2C(=O)c2ccc(C)c(C)c2O)cc1 (centres undefined)	.	.	.	.	/
O=C(COC(=O)C1(c2ccc(Cl)cc2)CCCC1)Nc1ncc(C(F)(F)F)cc1Cl	8.8	.	.	.	.
CCc1ccc(CN(C)Cc2nc(COc3ccccc3)no2)nc1	7.9	.	.	.	.
CCOC1=C2CN(S(=O)(=O)c3ccc(C)cc3)[C@@H](c3cccs3)C[C@H]2[C@H]2C(=O)N(c3ccccc3)C(=O)[C@H]2C1	.	.	.	.	/
Cc1cc(C)c2c(n1)sc1c(O)cc(=O)[nH]c12	.	.	.	.	/
Cc1ccccc1-c1cccc2c3c([nH]c12)[C@@H]1C[C@H]2[C@@H](CN1CC3)[C@H](C)ON2C	/	.	/	/	/
COc1ccc(NC(=O)C2Cc3c(-c4cccc(NC(C)=O)c4)ccnc3O2)cc1 (centres undefined)	.	.	.	.	/
CCOc1ccc(/C=N/n2c(-c3ccccc3)n[nH]c2=S)cc1	.	.	.	.	/
C=CCc1ccccc1OCC(O)CN1CCN(c2ccc(C)cc2)CC1 (centres undefined)	9.3	.	.	.	.
CC1CN(C(=O)c2cccc(S(=O)(=O)N3CCN(c4ccccc4)CC3)c2)CC(C)O1 (centres undefined)	9.1	.	.	.	.
Cc1cc(C)c2c(CN(Cc3ccccc3)Cc3ccccc3)cc(=O)oc2c1	.	.	.	.	/
SMILES	MsrA act	rCAG binder	MsrA inh	NadD inh	MsrA act confirm
COc1ccc(OC)c2nc3c(C(=O)NCCN(C)C)cccc3nc12	21	.	.	.	12
COc1cccc(C2=Cc3ccc(F)cc3C(CC(C)=O)N2c2ccc(C#CC3(O)CCCCC3)cc2)c1 (centres undefined)	8.1	.	.	.	.
Cc1ccc(S(=O)(=O)/N=C2/C=C(Sc3ncn[nH]3)C(=O)c3ccccc32)cc1	.	/	/	50	/
Cc1cccc(NC(=O)c2cccc(NS(=O)(=O)c3ccc(Cl)cc3)c2)c1	.	/	/	.	/
COc1cc(OC)c(C(=O)NC23CC4CC(CC(C4)C2)C3)cc1OC	9.2	.	.	.	.
CCOc1ccc(N2CC(C(=O)NCCCN3CCOCC3)CC2=O)cc1 (centres undefined)	9.1	.	.	.	.
COC(=O)c1cccc(C23CC4(C2)[C@H](CN(Cc2ccc(C(F)(F)F)cc2)[C@@H]4c2ccccc2)C3c2ccc(C(F)(F)F)cc2)c1 (some centres undefined)	/	.	.	/	/
CS(=O)(=O)c1ccccc1C(=O)Nc1ccc(-c2nc3ccccc3[nH]2)cc1	.	.	.	.	/
